Rows were chosen to be rich in hits. Some 11% of all compounds tested hit in one or more screens of this group.
HP1b binding inh: HP1-beta chromodomain-methylated histone interaction inhibition. actives 0.56% (n = 390,000). Potency, µM (top dose mostly 114 µM), for the others: at the highest dose activity change, negative = inhibition, actives largely listed as inhibitors. P83916. AID 540317. AlphaScreen HP1-beta / biotin-H3K9me3 peptide binding; note: nearly all actives have a fitted effect of over 70% in size
Target sequence (P83916 whole entry, looked up): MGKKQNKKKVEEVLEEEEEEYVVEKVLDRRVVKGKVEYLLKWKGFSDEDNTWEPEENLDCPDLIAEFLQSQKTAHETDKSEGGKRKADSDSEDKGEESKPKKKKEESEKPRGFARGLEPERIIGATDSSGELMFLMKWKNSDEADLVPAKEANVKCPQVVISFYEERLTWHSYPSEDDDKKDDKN
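Compound inhibition of the preformed complex between 50 nM HP1-beta and 50 nM biotinylated H3K9me3 peptide was read by AlphaScreen. Buffer was PBS pH 7.4 with 0.01% Tween-20. Incubations ran 30 min at room temperature, with 10 ug/mL donor/acceptor beads.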
JMJD2A Tudor: inhibitors of human JMJD2A Tudor domain. O75164. AlphaScreen JMJD2A-Tudor / H3K4me3 peptide binding. Potency, µM (series often up to 114 µM), for inactives: at the highest dose activity change, negative = inhibition, hits mostly inhibitors. actives 4.4% (n = 390,000); note: % is set by controls: 0 for no effect and ±100 for the full control effect; nearly all actives have a fitted effect of over 50% in size
G9a inh: G9a (human) methyltransferase inhibition | Q96KQ7 | Potency, µM (top dose mostly 102 µM), for inactives: at the top dose activity, negative = inhibition, hits mostly inhibitors | G9a H3K9 monomethylation, AlphaScreen, 2 h | actives 8.8% (n = 350,000) | AID 504332; note: % is set by controls: 0 for no effect and ±100 for the full control effect; nearly all actives have a fitted effect of over 75% in size
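Readings reflect AlphaScreen signal from monomethyl-H3K9 antibody detection. HMT at 20 nM; substrate b-H3K9 500 nM; cofactor SAM 20 uM; 2 h RT reaction; compounds tested as titrations in qHTS with 15 min preincubation.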
PLK1 PBD block: inhibitors of human PLK1 polo-box domain binding; Plk1 PBD binding of FITC phosphopeptide, fluorescence polarization; P53350; actives 2.8% (n = 360,000); Potency, µM, inactives show max response, negative = inhibition, hits mostly inhibitors; note: series mostly up to about 57 µM; % is set by controls: 0 for no effect and ±100 for the full control effect; nearly all actives have a fitted effect of over 65% in size
VDR inh: blocks the human vitamin D receptor; VDR-SRC2-3 peptide fluorescence polarization, 2 h; Potency, µM, without a hit: max response, negative = inhibition, hits mostly inhibitors; actives 0.93% (n = 400,000); AID 504847; note: % is set by controls: 0 for no effect and ±100 for the full control effect
Target sequence (P11473 whole entry, looked up): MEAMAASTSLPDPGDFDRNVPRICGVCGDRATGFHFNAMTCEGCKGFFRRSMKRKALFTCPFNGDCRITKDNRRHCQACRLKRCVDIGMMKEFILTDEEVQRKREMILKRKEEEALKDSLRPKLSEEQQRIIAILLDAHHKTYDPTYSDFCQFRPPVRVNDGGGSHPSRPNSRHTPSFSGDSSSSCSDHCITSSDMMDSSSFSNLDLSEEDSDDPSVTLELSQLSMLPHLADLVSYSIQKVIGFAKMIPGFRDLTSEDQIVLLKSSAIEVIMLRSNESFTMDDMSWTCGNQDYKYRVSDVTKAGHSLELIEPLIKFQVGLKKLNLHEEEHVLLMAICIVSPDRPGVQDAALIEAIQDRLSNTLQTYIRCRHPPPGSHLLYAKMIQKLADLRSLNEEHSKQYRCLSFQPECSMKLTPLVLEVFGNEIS
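Fluorescence polarization assay of small-molecule disruption of VDR binding to coregulator peptide SRC2-3. Compounds and controls pin-transferred, then read after 2 h incubation at ambient room temperature.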
BAZ2B block: BAZ2B (human) inhibition. AlphaScreen BAZ2B-H3K14Ac peptide displacement. Q9UIF8. actives 4.4% (n = 360,000). Potency, µM (titrated, usually from 114 µM), without a hit: at the top dose activity change, negative = inhibition, actives largely listed as inhibitors. AID 504333; note: % is set by controls: 0 for no effect and ±100 for the full control effect; nearly all actives have a fitted effect of over 60% in size
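BAZ2B (50 nM) with biotin-H3(5-23)K14Ac peptide (50 nM) in PBS pH 7.4, 0.01% Tween-20, preformed 30 min, then compound 30 min at room temperature; top concentration 110uM. AlphaScreen streptavidin donor/nickel chelate acceptor beads (10 ug/mL final), 20 min dark, signal read.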
The depositor's hits bear a star; u = inconclusive; x = no result given; [ ] = remark or other dose. Calls come from the whole dose curve; as a rule, active = well fitted curve in the direction sought with a large enough effect; inconclusive = small, poorly fitted or top-dose-only effect, or another doubt; inactive = no such curve, though single readings can be large; an effect the other way counts as inactive or inconclusive. Potency is the fitted concentration of half-maximal effect.

SMILES | HP1b binding inh | JMJD2A Tudor | G9a inh | PLK1 PBD block | VDR inh | BAZ2B block
O=C(CN1C(=O)c2ccccc2C1=O)Nc1ccc(Cl)cn1 | -4% | -20%[11.4 µM] | u | 27µM* | -1% | 1%
CCN1CCN(c2ccc(S(=O)(=O)N3CCCCC3)cc2NC(=O)c2cccc(C)c2)CC1 | -8% | -34% | 50µM* | -3% | 1% | -34%
Cc1cc(C)c(S(=O)(=O)C(C)C)c(=O)[nH]1 | -18% | -10% | 3% | 24µM* | 4% | -2%
COCCCN1C(=O)C(=O)/C(=C(/O)c2ccc(C)cc2)C1c1ccccc1 (stereo not given) | 2% | u | 50µM* | -6% | 0% | -8%
COc1ccc(C(=O)CN2CCN(c3ccc(F)cc3)CC2)cc1OC | 31% | -24% | 40µM* | -4% | 1% | -7%
CNCc1ccccc1Sc1cccc(O)c1 | 8% | -21% | 18%[59 µM] | -5% | 11% | 10%
S=C(NCc1ccc(Cl)cc1)NCc1ccco1 | -3% | -36% | -1% | -29% | 0% | -34%
O=C1c2ccccc2C(c2nnnn2-c2ccc3c(c2)OCCO3)N1Cc1cccc(F)c1 (stereo not given) | x | x | x | 1% | x | x
Cc1cc(C)c(NC(=O)CSc2nnc(-c3ccncc3)n2Cc2ccco2)c(Cl)c1 | 17% | -18% | 50µM* | -5% | -2% | 11%
COc1ccccc1NC(=O)CCn1cnc2ccccc2c1=O | u | 5µM* | 9%[12.7 µM] | x | 12% | u
Cc1ccccc1OCCCCN1CCCCC1 | 43% | -7% | 6%[59 µM] | -7% | -4% | -3%
C/C(=N\Nc1nc2ccccc2[nH]1)c1ccc(N2CCOCC2)cc1 | u | 35µM* | 50µM* | 0% | -3% | 20µM*
CCOC(=O)N1CCN(C(C(=O)NC2CCCC2)c2cccc(OC)c2OC)CC1 (stereo not given) | x | x | x | -9% | x | x
Cc1cc(C)nc(SC2CC(=O)N(c3ccc(Cl)cc3)C2=O)n1 (stereo not given) | 53% | -16% | -24%[59 µM] | -21% | -12% | -23%
Cc1n[nH]c(=S)n1/N=C/c1ccc(-c2ccccc2[N+](=O)[O-])o1 | 3% | 40µM* | u | -16% | 1% | -32%
Cc1cccc(Cn2c(=O)n(CCCC(=O)NCc3ccccc3Cl)c(=O)c3ccccc32)c1 | 20% | -10% | -31%[59 µM] | x | u | -1%
Cc1ccc(S(=O)(=O)NC(CC(C)C)C(=O)N2CCCC2)cc1 (stereo not given) | 23% | -22% | 37% | -3% | 9% | 2%
CSc1nc2nc3c(cc2c(=O)n1-c1ccccc1)COC(C)(C)C3 | 35% | 1% | 50µM* | -20% | 2% | -16%
Cc1ccc(C)c(NC(=S)N/N=C/C(C)c2ccccc2)c1 (stereo not given) | 28% | -11% | 35µM* | -8% | 12% | u
CC1(O)/C=C\C=C(\CO)C2CC(C)(C)C2(O)CC1 (stereo not given) | x | x | x | x | 3% | x
Cc1nnsc1C(=O)N/N=C/c1ccc2ccccc2c1O | 13% | u | 40µM* | 58% | -4% | 1.4µM*
Cn1ncc2c(=S)[nH]c(=S)[nH]c21 | x | x | x | 27µM* | x | x
O=C(O)C=Cc1c[nH]c2nccnc12 | x | x | x | 9% | x | x
COc1ccc(-n2c(CNC(=O)c3ccc(S(=O)(=O)N4CCCC4)cc3)n[nH]c2=S)cc1 | 9% | 7.9µM* | u | -15% | -5% | -7%
CCCc1cnc2c(c1SCC(=O)N(C)c1ccccc1)c(=O)n(C)c(=O)n2C | 20% | 1% | -9%[59 µM] | x | 8% | -13%
SMILES | HP1b binding inh | JMJD2A Tudor | G9a inh | PLK1 PBD block | VDR inh | BAZ2B block
CCOC(=O)C1=C(C)N=c2s/c(=C\c3ccc(C(=O)O)cc3)c(=O)n2C1c1ccc(F)cc1 (stereo not given) | -10% | u | 79µM* | 30µM* | u | u
Cc1ccc2c(CN3CCCCC3CCO)cc(=O)oc2c1 (stereo not given) | 32% | 0% | 25µM* | -2% | 7% | 3%
CC(C)(C)c1ccc(C(=O)NNc2ccc(F)cc2F)cc1 | -2% | 89µM* | 22µM* | u | u | -37%
O=C(c1ccccc1Cl)N(Cc1ccco1)c1ccccn1 | 22% | -25% | -2%[59 µM] | x | 6% | -19%
Cc1ccc(NC(=O)Cn2nc(N3CCN(c4ccccc4)CC3)ccc2=O)cc1F | 5% | -36% | -33%[59 µM] | x | 6% | -34%
Cc1ccc(Sc2ccc(N3CCCC(C(=O)Nc4ccc(F)c(Cl)c4)C3)nn2)cc1 (stereo not given) | 43% | 8% | -4%[59 µM] | x | -4% | 3%
N#Cc1nc(COc2ccc(Br)cc2)oc1N1CCCC1 | u | u | u | -5% | 21% | 25µM*
Cc1ccc(CNC(=O)c2ccc3c(=O)n(CCCN4CCCC4=O)c(=S)[nH]c3c2)cc1 | 42% | 6% | u | 1% | 14% | -16%
CCN1CCCc2cc(CN(CCN3CCOCC3)C(=S)Nc3ccccc3C)ccc21 | 31% | -20%[11.4 µM] | 3%[59 µM] | -4% | 14% | -35%
CCOC(=O)C1=C(C)N=c2s/c(=C/c3ccco3)c(=O)n2C1c1cccc(OC)c1 (stereo not given) | u | u | 16µM* | -2% | 16% | 10µM*
Cc1ccc(CNC(=O)CN2CCN(c3ccc(F)cc3)CC2)cc1 | 44% | -10% | x | 3% | -1% | 6%
CCOc1ccc(NC(=O)CSc2cn[nH]n2)cc1 | 39% | -4% | -14% | -2% | 1% | 9%
CCc1ccc(N=C2NC(=O)/C(=C/c3ccc(OCC(=O)O)c(OC)c3)S2)cc1 | 45µM* | 28µM* | x | u | -16% | 7.1µM*
CC(=O)c1ccc(S(=O)(=O)N2Cc3ccccc3CC2C(=O)O)cc1 (stereo not given) | 0% | 18µM* | 40µM* | u | 0% | u
O=C(C[n+]1ccc2ccccc2c1)c1cccc2ccccc12 | 19% | -29% | 28µM* | 24µM* | -9% | -19%
COc1cccc(/C=N/n2c(-c3ccco3)nc3ccccc3c2=O)c1OC | 22% | -20% | 3%[59 µM] | -6% | -8% | 7%

Bioassay records deposited in PubChem BioAssay by National Center for Advancing Translational Sciences (NCATS).
